IkB sig inh = IkB Signaling; ABC-DLBCL IkBa-CBG/CBR dual luciferase ratio, 4 h; response scale: scaled: untreated 0%, proteasome inhibitor 100%; Potency, µM (titrated, usually from 57.1 µM); 110,000 compounds, 0.04% hits; AID 445, 2006; active means well fitted curve in the direction sought with a large enough effect in the signal ratio, not every such curve was filed as active; inconclusive means small, poorly fitted or top-dose-only effect, or a change in a side signal; the % refers to the signal ratio;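 further: the direction sought is a rising ratio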
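Luminescence ratio of IκBα-fused green versus native red beetle luciferase in OCI-Ly3 cells, 4 h post-doxycycline with compound; red signal alone, scaled from basal (0%) to zero light (-100%), flagged nonspecific or cytotoxic effects.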
p53ts 39C kill = qHTS Screen for Compounds that Selectively Target Cancer Cells with p53 Mutations: Cytotoxicity of p53ts Cells at the Nonpermissive Temperature | Potency, µM (series often up to 46.1 µM), usual class: cytotoxic | H1299-p53A138V viability at 39C, ATP luminescence, 24 h | 130,000 compounds, 1.5% hits; further: nearly all actives have a fitted effect of over 55% in size
p53ts 32C kill = qHTS Screen for Compounds that Selectively Target Cancer Cells with p53 Mutations: Cytotoxicity of p53ts Cells at the Permissive Temperature. H1299-p53A138V at 32C, ATP luminescence viability, 24 h. Potency, µM (series often up to 46.1 µM), usual class: cytotoxic. 130,000 compounds, 0.93% hits; further: nearly all actives have a fitted effect of over 55% in size
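ATP-content luminescence (ATPlite) read-out after 24 h compound exposure at 32C in H1299-p53A138V cells (600/well). Tested up to 46 uM. Normalized to DMSO (0%) and 100 uM tamoxifen (100% killing); Hill-fit AC50.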
Peg3 imprint = qHTS Assay for Compounds that Induce Erasure of Genomic Imprints | mouse ES Peg3-LacZ reporter, beta-gal luminescence, 40 h | Potency, µM (highest dose often 60.7 µM), usual class: activators | 110,000 compounds, 0.02% hits | AID 1948, 2009
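Each well holds 300 Peg3LacZ-Neo (maternal) female ES cells incubated 40 h at 37C, 5% CO2. LacZ is measured by BetaGlo luminescence, with AC50 and maximum efficacy derived from dose-response curves.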
Of the large screens only hits and unclear results are named; the others gave an inactive call; ! = not active in a repeat. Compounds with a hit are over-represented: about 1.7% of the library has one in this group of screens. Unless noted, the call rests on the fitted dose curve; in most records, active means well fitted curve in the direction sought with a large enough effect; inconclusive means small, poorly fitted or top-dose-only effect, or another doubt; inactive means no such curve, though single readings can be large; an effect the other way counts as inactive or inconclusive.

Cc1ccc(C(=O)Nc2ccc(Cl)cn2)cc1	IkB sig inh inconclusive, p53ts 39C kill inconclusive, p53ts 32C kill 7.9µM
COCCNC(=O)c1ccc(Cc2nc3ccccc3[nH]2)cc1	none (no result: IkB sig inh, Peg3 imprint)
COC(=O)c1nn(-c2ccc(-c3ccccc3)cc2)cc1O	IkB sig inh inconclusive, p53ts 39C kill inconclusive, p53ts 32C kill 7.94µM
CCOC(=O)NC(=O)CSc1nc(C)cc(C)c1C#N	p53ts 39C kill 6.3µM, p53ts 32C kill 5µM (no result: Peg3 imprint)
COc1ccccc1-c1cc(C(F)(F)F)nc(S(=O)(=O)CCCC(=O)N2CCOCC2)n1	IkB sig inh inconclusive, p53ts 39C kill inconclusive, p53ts 32C kill inconclusive
COc1ccc(/C=C/C(=O)c2ccc(O)cc2O)cc1OC	p53ts 32C kill inconclusive (no result: IkB sig inh)
c1ccc2cc(OCc3nc4ccccc4[nH]3)ccc2c1	p53ts 39C kill 12.6µM, p53ts 32C kill 10µM (no result: IkB sig inh, Peg3 imprint)
COc1cc(NS(=O)(=O)c2ccc(C)cc2)c2ncccc2c1	IkB sig inh 1.26µM
CC1CCCN(CCCNC(=O)c2ccc3c(c2)N(Cc2ccc(Cl)cc2)C(=O)c2ccccc2S3(=O)=O)C1 (configuration not stated)	IkB sig inh inconclusive, p53ts 39C kill 10µM, p53ts 32C kill inconclusive
Clc1ccc(C2=Nn3c(nnc3-c3n[nH]c4c3CCC4)SC2)cc1Cl	p53ts 39C kill 13µM
COc1ccc(-c2cc(C(F)(F)F)nc(S(=O)(=O)CCCC(=O)Nc3cccc(O)c3)n2)cc1OC	IkB sig inh inconclusive, p53ts 39C kill 3.2µM, p53ts 32C kill inconclusive
O=C(Nc1cc(Cl)cc(Cl)c1)c1ccc(F)c(S(=O)(=O)NC2CCCCC2)c1	IkB sig inh inconclusive, p53ts 39C kill 25.1µM, p53ts 32C kill inconclusive
COc1cccc(OCc2nc3ccccc3[nH]2)c1	IkB sig inh inconclusive, p53ts 39C kill inconclusive, p53ts 32C kill 15.8µM
CC1CCN(C(=O)CSc2c3c(nc4ccc(Cl)cc24)CCCC3)CC1	IkB sig inh inconclusive, p53ts 39C kill inconclusive, p53ts 32C kill inconclusive
COc1ccc(NC(=O)CCS(=O)(=O)c2nc(-c3ccc4c(c3)OCO4)cc(C(F)(F)F)n2)cc1	IkB sig inh inconclusive, p53ts 32C kill inconclusive
COc1ccccc1-c1cc(C(F)(F)F)nc(S(=O)(=O)CCCC(=O)Nc2cc(OC)c(OC)c(OC)c2)n1	p53ts 39C kill 5µM, p53ts 32C kill 6.3µM
COc1ccccc1OCC(=O)Nc1ccccn1	IkB sig inh inconclusive, p53ts 39C kill 7.9µM, p53ts 32C kill 10µM
CCOc1ccccc1N1CC(c2nc3ccccc3n2CCCOc2ccc(OC)cc2)CC1=O (configuration not stated)	IkB sig inh inconclusive, p53ts 39C kill inconclusive, p53ts 32C kill inconclusive
CCc1ccc(NC(=O)Nc2ccccc2OCc2cc(=O)n3ccccc3n2)cc1	IkB sig inh inconclusive, p53ts 39C kill 3.2µM, p53ts 32C kill inconclusive
FC(F)(F)c1cccc(Nc2nc3nonc3nc2Nc2ccc(Cl)cc2)c1	IkB sig inh inconclusive, p53ts 39C kill 16µM, p53ts 32C kill inconclusive
COc1ccc(/C=C/C(=O)Nc2ccccc2C(=O)O)cc1OC	p53ts 39C kill 13µM, p53ts 32C kill inconclusive (no result: IkB sig inh)
C[C@@H](Oc1ccc(Oc2cnc3ccc(Cl)cc3n2)cc1)C(=O)O	none (no result: IkB sig inh, p53ts 39C kill, p53ts 32C kill)
O=S(=O)(Nc1cccc(-c2ccc(N3CCCCCC3)nn2)c1)c1ccccc1	p53ts 39C kill inconclusive, p53ts 32C kill inconclusive
CC(C)C(=O)Nc1ccccc1OCc1cc(=O)n2ccccc2n1	none
O=C(Cn1cnc2onc(-c3ccc(Cl)cc3)c2c1=O)Nc1ccc(F)cc1	IkB sig inh inconclusive, p53ts 39C kill inconclusive
CCc1ccccc1N1CC(c2nc3ccccc3n2CCCOc2ccc(Cl)cc2)CC1=O (configuration not stated)	IkB sig inh inconclusive, p53ts 39C kill 20µM, p53ts 32C kill inconclusive
OC(CNCc1ccco1)COc1ccccc1 (configuration not stated)	none
O=C(Nc1ccc(Br)cc1)c1ccc(F)c(S(=O)(=O)NC2CCCCCC2)c1	IkB sig inh inconclusive, p53ts 39C kill 12.6µM, p53ts 32C kill inconclusive
COc1ccc2sc(NC(=O)c3ccco3)nc2c1	IkB sig inh inconclusive, p53ts 39C kill 10µM, p53ts 32C kill 10µM
CC(Oc1ccc(Br)cc1)C(=O)NCc1cccnc1 (configuration not stated)	none (no result: IkB sig inh, Peg3 imprint)
C[C@@]12CCC(=O)C=C1CC[C@@H]1[C@@H]2[C@H](O)C[C@]2(C)[C@@H]1CC[C@]2(O)C(=O)CO	IkB sig inh 0.0794µM! (no result: p53ts 39C kill, p53ts 32C kill)
c1ccc(-c2csc(-c3nc4ccccc4[nH]3)n2)cc1	p53ts 39C kill 16µM, p53ts 32C kill 7.9µM (no result: IkB sig inh)
NC(=S)NCCCC(N)C(=O)O (configuration not stated)	none (no result: IkB sig inh, p53ts 39C kill, p53ts 32C kill)
C[C@@]12CCC(=O)C=C1CC[C@@H]1[C@@H]2[C@H](O)C[C@]2(C)[C@@H]1CC[C@]2(O)C(=O)COC(=O)CCC(=O)O	IkB sig inh 0.126µM (no result: Peg3 imprint)
CCC(=O)Nc1nc2ccc(S(C)(=O)=O)cc2s1	none (no result: IkB sig inh, Peg3 imprint)
Cc1ccc(C)c(N2CCN(CCCNC(=O)c3ccc4nc(CCc5ccccc5)oc4c3)CC2)c1	IkB sig inh inconclusive, p53ts 39C kill 25.1µM
O=c1cc(-c2ccccc2)[nH]n1-c1nc2ccccc2s1	IkB sig inh inconclusive, p53ts 39C kill inconclusive, p53ts 32C kill inconclusive
COc1ccc(CNc2ccnc(-c3c(C)noc3C)n2)c(OC)c1	none
Cc1ccc(CNC(=O)c2cccc(Nc3nc4ccccc4n4nnnc34)c2)cc1	IkB sig inh inconclusive, p53ts 39C kill 6.3µM, p53ts 32C kill inconclusive
COc1ccc(CNCCC(c2ccccc2)c2ccc3c(c2)OCO3)cc1 (configuration not stated)	IkB sig inh inconclusive, p53ts 39C kill 16µM, p53ts 32C kill inconclusive
COc1cc(C(=O)OCC(=O)c2cc(C)n(C)c2C)cc(OC)c1OC	none
O=c1c(-c2cc(F)cc(F)c2)nc2cncnc2n1Cc1ccc(F)cc1	none (no result: Peg3 imprint)
COCCn1c(C)cc(C(=O)CSc2ccc(NC(C)=O)cc2)c1C	p53ts 39C kill 12.6µM, p53ts 32C kill inconclusive
CC1=C(C(=O)O)N2C(=O)C(NC(=O)C(N)c3ccccc3)C2SC1 (configuration not stated)	none (no result: IkB sig inh, p53ts 39C kill, p53ts 32C kill)
Cc1ccc2c(c1)c(C)c(C)n2CC(O)CN1CCOCC1 (configuration not stated)	none
COC(=O)c1c(SCC(=O)Nc2ccccc2C(F)(F)F)[nH]c2ccc(Cl)cc2c1=O	IkB sig inh inconclusive, p53ts 32C kill inconclusive
ICCc1ccccc1	none
COC(=O)CCN(c1ccccc1)C(CNS(=O)(=O)c1ccccc1)c1ccccc1 (configuration not stated)	IkB sig inh inconclusive
CN(C)c1ccc(/C=C2\C(=O)Nc3ccccc32)cc1	none (no result: IkB sig inh, p53ts 39C kill, p53ts 32C kill)
COc1ccc2nc(NC(=O)c3ccoc3C)sc2c1	IkB sig inh inconclusive, p53ts 39C kill inconclusive, p53ts 32C kill 7.94µM
CC1(C)OC(C(O)(c2cc(F)c(F)c(F)c2)c2cc(F)c(F)c(F)c2)C(C(O)(c2cc(F)c(F)c(F)c2)c2cc(F)c(F)c(F)c2)O1 (configuration not stated)	none (no result: IkB sig inh, Peg3 imprint)
CCOC(=O)CCN1C(=O)[C@H]2[C@H]3[C@H](O)[C@H](O)C/C(=N/NC(=O)OCc4ccccc4)[C@@H]3CC[C@@H]2C1=O	none (no result: IkB sig inh, Peg3 imprint)
O=C(COc1ccc(Cl)cc1Cl)Nc1ccccn1	IkB sig inh inconclusive, p53ts 39C kill 0.63µM, p53ts 32C kill 0.4µM
O=C(Nc1ccc2nc3ccccc3nc2c1)c1ccccc1	p53ts 39C kill 10µM, p53ts 32C kill inconclusive (no result: IkB sig inh, Peg3 imprint)
